# Most compounds without a hit are left out; they make up all but 5.7% or so of the library.
# GLP-1R agonist: activates the human GLP-1 receptor; Potency, µM (doses to about 45.6 µM), without a hit: top-dose activation, usual class: activators; HEK293 GLP-1R CRE-luciferase, luminescence, 4-6 h; cells express a hypersensitive GLP-1R form; AID 624172; actives 0.007% (n = 380,000); further: potency means the concentration at half of the fitted maximal effect; % of control where 0% means no effect
# Target sequence (P43220 whole entry, looked up): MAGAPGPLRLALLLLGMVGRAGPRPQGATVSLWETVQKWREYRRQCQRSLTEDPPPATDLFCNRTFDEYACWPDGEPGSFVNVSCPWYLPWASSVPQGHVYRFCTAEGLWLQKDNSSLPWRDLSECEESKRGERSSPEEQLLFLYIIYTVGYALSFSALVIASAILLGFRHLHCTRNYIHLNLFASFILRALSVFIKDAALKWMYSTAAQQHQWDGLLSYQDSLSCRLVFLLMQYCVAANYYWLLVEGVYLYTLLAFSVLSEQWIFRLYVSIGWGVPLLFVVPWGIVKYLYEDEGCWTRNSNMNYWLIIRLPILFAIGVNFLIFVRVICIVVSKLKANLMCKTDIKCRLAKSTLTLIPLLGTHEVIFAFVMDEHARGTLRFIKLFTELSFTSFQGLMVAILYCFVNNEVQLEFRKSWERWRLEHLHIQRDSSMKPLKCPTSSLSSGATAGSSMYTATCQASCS
# ClpP mod: qHTS Assay for Activators of ClpP; purified B. subtilis ClpP, FRET peptide cleavage, 20 min; Potency, µM (top dose mostly 57.5 µM), without a hit: at the highest dose activity change, negative = active; actives 1.9% (n = 340,000); active means well fitted falling curve with a large enough effect; inconclusive means small, poorly fitted or top-dose-only effect; inactive means no such curve, though single readings can be large or run the other way; further: potency means the concentration at half of the fitted maximal effect; the source files actives as falling curves though it sought activators and does not explain the sign; nearly all actives have a fitted effect of over 65% in size
#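 ClpP 10 microg/mL final, pH 8 Tris/KCl buffer with BSA, glycerol, Tween-20; compound pinned in; FRET-FV substrate; RT 20 min; Ex320/Em430; ΔFRET vs ADEP 5.8 microM, DMSO, no enzyme.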
# D3 ag: agonists of human D3 dopamine receptor; D3R DiscoveRx beta-arrestin cells, luminescence, 90 min; P35462; actives 0.58% (n = 410,000); AID 652048; max activation, %; in the data active means max activation above about 30%; further: 0% is about no effect
#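 Agonist mode: compounds and dopamine controls were applied to plated cells for 90 min at 37 degrees C after an overnight attachment at 1500 cells/well. Luminescent read-out followed 30 - 60 minutes at room temperature with DiscoveRx detection reagent.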
# DRD3 antagonist: antagonists of human D3 dopamine receptor | P35462 | D3R cells, DiscoveRx beta-arrestin luminescence, antagonist mode; stronger effect = lower value | max response, negative = inhibition, % | actives 2.5% (n = 360,000); in the data active means max response below about -50%; inconclusive means no clear call, values can overlap the other calls; further: on the % scale 0 is the no-effect control and ±100 the full control effect
#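 Cells plated overnight at 1500 cells/well, then exposed to library compounds with dopamine controls for 90 minutes at 37 degrees C. DiscoveRx reagent added for 30–60 minutes at room temperature; luminescence read, quantitative HTS format.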
# GLP1R inv ag: inverse agonists of human GLP-1 receptor | AID 624417 | P43220 | HEK293 GLP-1R CRE-luciferase, luminescence, 24 h; GLP-1R form is constitutively active | Potency, µM (top dose mostly 38.3 µM), inactives show at the highest dose activity change, negative = inhibition, most hits filed as inhibitors | actives 1.6% (n = 410,000); further: potency means the concentration at half of the fitted maximal effect; on the % scale 0 is the no-effect control and ±100 the full control effect; nearly all actives have a fitted effect of over 55% in size
#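 HEK293 cells stably co-expressing a cAMP-responsive luciferase reporter and constitutively active GLP-1R were seeded, incubated 12 h, then exposed to compounds for 24 h at 37 C. Luminescence was read 12 min after detection reagent; inverse agonists lower signal.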
# GLP1R cytotox: cytotoxicity counter-screen for GLP-1 receptor inverse agonists; HEK293 cAMP-luciferase reporter cells, luminescence, 24 h; Potency, µM (highest dose often 38.3 µM), inactives show at the highest dose activity change, negative = inhibition, usual class: inhibitors; actives 0.13% (n = 410,000); AID 624418;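 further: loss of luciferase light is scored as toxicity; potency means the concentration at half of the fitted maximal effect; on the % scale 0 is the no-effect control and ±100 the full control effect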
#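 1536-well qHTS counterscreen of the MLSMR; 200 cells/uL, 12 h pre-incubation, 23 nL cpd, 24 h at 37 deg C 5% CO2, luciferase detection reagent, 12 min RT, luminescence. Inhibition = undesired.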
# * = called active by the depositor; ? = inconclusive; . = no result shown; [ ] = another dose, or the depositor's remark. Unless noted, the call rests on the fitted dose curve; in most records, active means well fitted curve in the direction sought with a large enough effect; inconclusive means small, poorly fitted or top-dose-only effect, or another doubt; inactive means no such curve, though single readings can be large; an effect the other way counts as inactive or inconclusive.
SMILES,GLP-1R agonist,ClpP mod,D3 ag,DRD3 antagonist,GLP1R inv ag,GLP1R cytotox
COc1ccc(CCN(C)CCc2ccc(OC)c(OC)c2)cc1OC,7%,-2%,-65,-21,33%,5%
OC(CN1CCN(c2ccccc2F)CC1)c1ccc(F)cc1 (centres undefined),13%,.,36*,-8,17%,-5%
CNC(=O)C[C@H]1C(=O)N(CCc2ccccc2)C[C@@H]1CSC,10%,0%,5,11,2%,1%
Cc1cc(Cl)ccc1NNC(=O)c1c(C)noc1C,14%,1%,22,7,1.4µM*,?
CCc1nc(CN2CCCC(C(=O)c3ccc4c5c(cccc35)CC4)C2)c(C)[nH]1 (centres undefined),10%,.,-20,-51*,?,?
CCc1ccc(S(=O)(=O)N2c3ccc(C)cc3C3CN(C)CCC32)cc1 (centres undefined),-5%,-5%,-20,?,?,-6%
COc1cccc(C(=O)NC2CCCN(C3Cc4ccccc4C3)C2)c1OC (centres undefined),19%,-2%,-3,-93*,-10%,-3%
CC(C)c1ccc(-c2csc3ncnc(N4CCN(C)CC4)c23)cc1,2%,-1%,-34,-72*,?,?
CCOC(=O)CSc1ccc(-c2nc3cc(C)c(C)cc3[nH]2)cn1,1%,32µM*,0,-15,0%,-6%
CC(C)C(=O)Nc1ccc2nc(SCC(=O)N3CCCC3)sc2c1,.,-2%,12,.,13%,-5%
COc1ccc(OC)c(NC(=O)c2cn3c4c(ccc(Cl)c4c2=O)OC(C)C3)c1 (centres undefined),.,-4%,-1,.,2%,-9%
CCCN1C2CCCC1CC(NC(=O)c1ccc(OC)cc1)C2 (centres undefined),1%,-2%,0,-2,2%,-8%
COc1ccc(OCC(O)CNCCOc2ccccc2OC)c(C(C)(C)C)c1 (centres undefined),-1%,1%,-4,-81*,13µM*,1%
CC(C)(C)NC(=O)[C@H]1CC[C@H]2[C@@H]3CC=C4C=C(C(=O)O)CC[C@@]4(C)[C@H]3CC[C@]12C,-6%,.,.,.,.,.
O=C(NCCCc1ccccc1)c1nn(-c2ccccc2)nc1CO,.,-14%,-7,.,-19%,-10%
N#Cc1c(-c2ccc(Cl)cc2)ccn2nc(CCC(=O)O)nc12,2%,25µM*,0,-15,1%,-6%
COCCCNC(=O)CSc1nc(-c2cccc(F)c2)[nH]c1-c1ccccc1,.,28µM*,-17,.,-17%,6%
CC(C)N(CC#CC(O)(c1ccccc1)c1ccccc1)C(C)C,-2%,32µM*,-14,-24,?,2%
COCCCNC(=O)c1ccc2sc([C@@H]3O[C@H](CO)[C@H](O)[C@H](O)[C@H]3O)nc2c1,0%,-4%,3,1,12%,-9%
Cc1c(NC(=O)CSc2nc(N)cc(N)n2)c(=O)n(-c2ccccc2)n1C,10%,28µM*,-8,4,0%,2%
Cc1ccc2cc(C#N)c(NCCNC(=O)C3CCC3)nc2c1C,-3%,16µM*,0,2,-12%,10%
Cc1nc([N+](=O)[O-])cn1CC(O)c1ccc2c(c1)OCCCO2 (centres undefined),.,1%,.,.,.,.
Cc1ccc2nc(-c3ccccc3F)c(Nc3ccc(Cl)cc3)n2c1,.,4%,5,.,11µM*,0%
CC(C)c1c(C(=O)N/N=C/c2cccc(OCc3ccc(F)cc3)c2)nnn1-c1nonc1N,-1%,.,22,45,?,-13%
COC(=O)c1ccc(CNC(=O)C(C)N=C2NS(=O)(=O)c3ccccc32)cc1 (centres undefined),-6%,1%,-9,-20,0%,-1%
O=C(CSc1nc(C2CC2)nc2ccccc12)N1c2ccccc2Sc2ccccc21,2%,13µM*,-7,5,-8%,4%
